Measurements from PubChem BioAssay (NCI).
The panel holds about 79,000 compounds, 15% with a hit somewhere; the sample as a whole holds those more often. Unmarked numbers belong to inactive results. Activity calls are given as the source filed them. Rule as the data show it: active = growth inhibition above about 70%; inactive = the rest.

Tests used:
[1] = NCI Yeast Anticancer Drug Screen. Data for the rad50 strain (AID 155);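 also: 0% = growth of vehicle-only cultures of the same strain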; settings: S. cerevisiae rad50 strain growth inhibition; at 50.0 µM; active compounds read high
Method in brief: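 Vehicle-treated cultures provide the reference for the growth inhibition reported for compound-exposed, repair-deficient yeast.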

[2] = NCI Yeast Anticancer Drug Screen. Data for the mec2-1 strain (AID 157); settings: S. cerevisiae mec2-1 strain, at 50.0 µM, active compounds read high
Method in brief: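 Using mec2-1 yeast: add compound, measure growth, express inhibition versus vehicle-treated cultures.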

[3] = NCI Yeast Anticancer Drug Screen. Data for the sgs1 mgt1 strain (AID 161);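 also: 0% = growth of cultures given vehicle only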; settings: S. cerevisiae sgs1 mgt1 strain, at 50.0 µM, active compounds read high
Method in brief: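 This yeast growth screen uses a strain with defined DNA-repair lesions; compound-treated growth is compared with vehicle-treated growth.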

[4] = NCI Yeast Anticancer Drug Screen. Data for the cln2 rad14 strain (AID 165);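 also: 0% = growth equal to vehicle treated cultures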; settings: S. cerevisiae cln2 rad14 strain, at 50.0 µM, active compounds read high
Method in brief: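 Yeast strain cln2 rad14, bearing defects in cell cycle control and DNA repair, serves as the test system; values reflect growth inhibition compared with vehicle.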

[5] = NCI Yeast Anticancer Drug Screen. Data for the bub3 strain (AID 167); settings: S. cerevisiae bub3 mutant strain, at 50.0 µM, active compounds read high
Method in brief: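 Mutant yeast screening strain plus compound; vehicle-treated cultures serve as the 0% inhibition reference.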

[6] = NCI Yeast Anticancer Drug Screen. Data for the mlh1 rad18 strain (AID 175); settings: S. cerevisiae mlh1 rad18 strain growth inhibition; at 50.0 µM; active compounds read high
Method in brief: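 Steps: expose repair-defective yeast to compound; measure growth; express inhibition against vehicle-treated controls.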

SMILES	growth inhibition [1]	growth inhibition [2]	growth inhibition [3]	growth inhibition [4]	growth inhibition [5]	growth inhibition [6]
CCOC(=O)CC1(C)SCCN1C(N)=O (stereo unspecified)	2.25%	4.35%	-5.85%	-26.3%	4%	-10.2%
CC(C)(C)C(=O)OCCN(CCOC(=O)C(C)(C)C)C(=O)COC(=O)C(C)(C)C	31.4%	-0.95%	21.1%	20.7%	-3.25%	20.4%
Cc1nnc2cc1CCCCCCCCC2	11.8%	6.25%	4.8%	5.2%	-10.8%	4.9%
CCOC(=O)C1C(c2ccc(Cl)cc2Cl)NC(c2ccc(C)cc2)C(C(=O)OC)S1(=O)=O (stereo unspecified)	13%	-9.8%	-8.85%	27.3%	-5.1%	27.1%
CN(C)C(=S)/N=C1\SCS(=O)(=O)N1C	14.2%	6.55%	-6%	7.7%	-6.6%	9.15%
Cc1ccc(S(=O)(=O)CCN2CCOCC2)cc1	15.3%	-3.15%	5%	-32.3%	5.85%	2.8%
N#CCCN(Cc1ccccc1)C(=S)Nc1cccc(C(F)(F)F)c1	75.8% (active)	53%	85.2% (active)	81.5% (active)	70.1% (active)	78% (active)
CC(C)C(C(N)=O)C(C)(C)C (stereo unspecified)	1.1%	4.2%	14.9%	8.6%	-7.5%	-9.55%
CCCC(=O)Nc1ccccc1	18.1%	-15.8%	8.75%	7%	-4.75%	19.6%
CSc1ccc(NC(=O)Nc2cc(C)ccc2Cl)cc1	-2.05%	23%	25.9%	-4.05%	41.1%	19.6%
CN1N(c2ccccc2)C(=O)C2=NC=C(C#N)C(=N)C21C (stereo unspecified)	14.9%	41%	24.6%	15.9%	19.5%	42.4%
COc1cc(NCCCCCCNCC(C)C)c2nccc(C)c2c1	53.1%	44.5%	62.8%	18.1%	37.6%	21.6%
COC(=O)CNC(=O)C1CSC(C)(C)N1 (stereo unspecified)	-5.9%	-6.65%	-15.7%	-12.2%	-1.05%	-9.15%
N#C/C(=C/NC(=S)NCc1ccccc1)C(N)=O	-32.6%	-42.1%	-4.6%	0.25%	6.7%	-0.3%
CC1CC(c2ccccc2)=Nc2ccccc2S1 (stereo unspecified)	18.2%	12.9%	16.2%	19.5%	6.5%	-9.4%
CCN(CC)CCOC(=O)CCC(C)=O	6.35%	-31.5%	-7.65%	0.8%	-9.1%	7.45%
CC(C)(C)C1=CC(=N/N=c2\scc(-c3ccccc3)n2Cc2ccccc2)C=C(C(C)(C)C)C1=O	17.4%	-4.6%	-5.35%	-29.5%	-11.6%	-2.6%
Cc1ccc(S(=O)(=O)c2ccccn2)cc1	-37.2%	-11.2%	-9.35%	-1.7%	-13%	-24.1%
N#Cc1c(-c2ccccc2)cc(-c2ccccc2)[nH]c1=O	18.6%	7.4%	16.4%	11.7%	3.5%	22.9%
OC(c1cc2ccccc2c2ccccc12)C1CCCCN1 (stereo unspecified)	21.9%	16.9%	43.8%	13.2%	20%	36.2%
CN1CCN(P(=O)(c2ccccc2)N2CCN(C)CC2)CC1	32.3%	7.85%	29.6%	20.1%	-1.1%	30.7%

SMILES	growth inhibition [1]	growth inhibition [2]	growth inhibition [3]	growth inhibition [4]	growth inhibition [5]	growth inhibition [6]
Clc1cnc(/N=C/c2ccc(/C=N/c3ncc(Cl)cc3Cl)cc2)c(Cl)c1	13%	-21.8%	6.05%	10%	-5.8%	16.4%
Cc1ccc(S(=O)(=O)N(CCCc2c(Cl)nc(N)nc2Cc2ccccc2)c2ccccc2)cc1	-9.75%	-16.5%	-17.2%	-73.8%	-0.8%	-4.65%
O=P(O)(O)c1ccc(Oc2ccccc2)cc1	-8.6%	1.35%	-4.1%	-22.2%	5.45%	-2.85%
COC(=O)c1c(C)ccc(C)c1C(=O)c1c(C)cc(C)cc1C	-14.6%	11.5%	5%	-28.1%	24.3%	4.1%
CCN(CC)CCCNc1c2c(nc3ccc(Cl)cc13)CCCC2	-20.1%	-9.35%	0.6%	-8.1%	-11.8%	2.75%
OCC[N-]CC[N-]CCO.[Cl][Co][Cl]	27.8%	32.1%	32.7%	22.9%	36.6%	35.2%
O=C(O)c1cc2cc(Br)ccc2c(Br)c1O	-3.75%	-25.7%	-8%	-71.3%	-24.2%	-3.85%
COc1ccc(C(C#N)CC(=O)c2ccccc2)cc1 (stereo unspecified)	6.4%	10.9%	0.95%	4.45%	-2.6%	-8.35%
COC(=O)C1C(=O)C2OC1C1OC(C)(C)OC21 (stereo unspecified)	7.75%	-12.1%	-12.1%	-52.4%	1.7%	-0.95%
NC(Cc1cc(I)c(O)c(I)c1)C(=O)O (stereo unspecified)	-0.95%	-6.05%	-12.6%	8.2%	8.3%	1.35%
O=C(Nc1ccccc1)/C(N=Nc1ccccc1)=N\Nc1ccccc1	-12.6%	-16.1%	-10.4%	-28.4%	6.6%	19.8%
O=C(NCc1ccco1)Nc1ccc(Cl)cc1	-29.5%	-0.8%	0.6%	-51.4%	14.5%	-2.7%
CN(C(=S)NNC(=O)C1CCC(=O)N1)c1ccccc1 (stereo unspecified)	23.2%	-2%	3.3%	13.7%	21.4%	26.9%
CC1(C)C/C(=C\c2ccc([N+](=O)[O-])cc2)C(=O)c2ccccc21	80.3% (active)	71.7% (active)	77.5% (active)	40.3%	76.5% (active)	89% (active)
C=C(C)COc1ccc2c(c1)CCC1C2CCC2(C)C1CCC2(C)O (stereo unspecified)	21%	0.45%	3.75%	17.6%	-0.9%	6.6%
COC(=O)c1ccc(SCCC(C)=O)cc1	-8%	5.3%	-12.1%	9.9%	25.9%	0.7%
c1ccc(CN[C@]23C4C5CC6C7C5C2C7[C@@](NCc2ccccc2)(C64)N3Cc2ccccc2)cc1 (stereo partly specified)	2.7%	-1.05%	-11.8%	-37.4%	-0.85%	5.25%
Cc1ccc(C(CCl)c2ccc(C)cc2)cc1	-18.1%	-1.45%	-0.35%	-36.5%	-21.5%	-2.95%
Nc1nc2c(-c3ccc([N+](=O)[O-])cc3)nnn2c2ccccc12	12.7%	5.5%	37%	9.7%	22.2%	25.3%
CC(=O)[CH-]C(=O)c1ccccc1.CC(=O)[CH-]C(=O)c1ccccc1.CC12CC3(C)CC(C)(C1)CC([O-])(C2)C3.CC[O-].[Ti+4]	15.1%	21.8%	28.6%	23.8%	8.55%	18%
